# Screening data as filed in PubChem BioAssay.
# A selection: hits, their analogues and other compounds. The true share with any hit is near 14%.
# MARV entry inh: inhibitors of Marburg virus binding or cell entry. actives 1.8% (n = 300,000). Potency, µM (highest dose often 37.8 µM), inactives show at the highest dose activity change, negative = inhibition, actives largely listed as inhibitors. Marburg virus pseudotyped entry inhibition, cell reporter; calls by dose curve; tested in HEK293 cells; further: potency means the concentration at half of the fitted maximal effect
# Pf growth 48h: inhibits P. falciparum growth in the first generation, 48 h; actives 5.9% (n = 310,000); Potency, µM (highest dose often 28.7 µM), inactives show at the top dose activity change, negative = inhibition, hits mostly inhibitors; P. falciparum luciferase growth in erythrocytes, 48 h; further: potency means the concentration at half of the fitted maximal effect
#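 Here the parasites carry a stable luciferase gene and grow inside erythrocytes in Albumax-based RPMI medium with compound for one erythrocytic cycle. Activity is scored as loss of luminescent signal.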
# Lassa entry inh: Lassa virus entry inhibition; AID 540256; actives 1.2% (n = 300,000); Potency, µM (series often up to 37.9 µM), for inactives: at the highest dose activity change, negative = inhibition, most hits filed as inhibitors; Lassa virus pseudotype entry inhibition, cell reporter; calls by dose curve; tested in HEK293 cells; further: potency means the concentration at half of the fitted maximal effect; nearly all actives have a fitted effect of over 50% in size
# Pf growth 96h: inhibits malaria parasite growth, 96 h | Potency, µM (top dose mostly 28.7 µM), for inactives: at the highest dose activity change, negative = inhibition, hits mostly inhibitors | AID 504834 | P. falciparum luciferase reporter growth, 96 h | actives 6.9% (n = 320,000); further: potency means the concentration at half of the fitted maximal effect
#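 P. falciparum expressing integrated firefly luciferase, in erythrocytes at 2% hematocrit, 0.05% parasitemia, incubated with compounds 96 h at 37 C, 5% CO2. Growth inhibition read as loss of luminescence; two-generation exposure targets delayed-death apicoplast inhibitors.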
# HCMV inh: human cytomegalovirus inhibition; activity change, negative = inhibition, % at 57.5 µM; AID 1259415; HFF cells, HCMV-luciferase reporter, 72 h; hits give low values; actives 4.5% (n = 410,000); in the data active means activity change below about -60%; inconclusive means no clear call, values can overlap the other calls; inactive means above about -39%
#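 Inhibition of viral replication was scored as loss of reporter luminescence in HFFs infected with HCMV-luciferase (MOI 1 PFU/cell) for 72 h; compounds tested at 2 doses, normalized to buffer and Salinomycin controls.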
# HCV inh: inhibitors of hepatitis C virus infection. Huh7.5.1 HCVcc-Cre infection, luciferase reporter, 44 h. Potency, µM (doses to about 41.8 µM), for the others: at the highest dose activity change, negative = inhibition, usual class: inhibitors. actives 3.4% (n = 340,000); further: potency means the concentration at half of the fitted maximal effect
#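 Infectious HCVcc-Cre (~0.5 moi) was added to cells just after compound, with cells seeded 4 h earlier at 1,000 per well. Luciferase activity after 44 h culture reported infection; substrate was incubated 15 min at room temperature before reading.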
# * hit, by the source's call; ? = inconclusive; / = no result shown; [ ] = dose if it differs, or a comment. Unless noted, the call rests on the fitted dose curve; in most records, active means well fitted inhibition curve with a large enough effect; inconclusive means small, poorly fitted or top-dose-only effect, or another doubt; inactive means no such curve, though single readings can be large or run the other way. On the % scale 0 is the no-effect control and ±100 the full control effect.
SMILES,MARV entry inh,Pf growth 48h,Lassa entry inh,Pf growth 96h,HCMV inh,HCV inh
Cc1coc2cc3oc(=O)cc(C)c3cc12,5%,38%,14%,27%,-39,?
Cc1ccc(NC(=S)Nc2ccccn2)c(C)c1,4µM*,58%,?,?,-21,?
CCN1C(=O)c2ccccc2Sc2ccc(NC(=O)Nc3cc(C)cc(C)c3)cc21,5%[46.1 µM],/,0%[46.1 µM],/,-99*,/
O=C(CSc1ncnc2c1cnn2-c1ccccc1)Nc1ccccc1,?,27%,-25%,-4%,?,?
COC(=O)c1cc2oc(C)cc2n1CC(=O)Nc1ccc(C(C)C)cc1,?,/,/,/,-15,/
CC(=O)c1c(C)[nH]c(C(=O)Nc2cccc(S(=O)(=O)N3CCCCC3)c2)c1C,/,9.3µM*,/,9.3µM*,-1,13µM*
CN(C)CCN1C(=O)c2oc3ccc(Cl)cc3c(=O)c2C1c1cccc(Br)c1 (stereo not drawn),14%,1.9µM*,-4%,426%,19,1%
COc1ccccc1CNC(=O)CS(=O)(=O)Cc1ccccc1,-4%[46.1 µM],9%,23%[46.1 µM],2.6µM*,-1,9%
COc1cc(C(=O)NC2CCN(Cc3ccccc3)CC2)cc(Cl)c1OC,/,?,/,?,-39,?
Cc1cc(N2CCCCC2)nc2ccc(NC(=O)/C=C/c3ccc(OCCC(C)C)cc3)cc12,-3%[46.1 µM],/,-1%[46.1 µM],/,-11,/
COc1ccc(C2=NN(c3ccccc3)C(=O)/C2=C\c2ccc(O)c(OC)c2)cc1,/,13µM*,/,?,8,8%
Cc1cccc(OCCCC(=O)Nc2ccccc2C(F)(F)F)c1,?,-5%,-4%,?,-6,13%
COc1cc(NC(=O)C2CCCN(c3ncnc4c3nc3n4CCCCC3)C2)cc(OC)c1OC (stereo not drawn),?,?,?,13µM*,-26,-24%
O=C(Oc1c(Cl)cc(Cl)c2cccnc12)N1CCCCC1,0%,-12%,1%,5.2µM*,2,-25%
COc1cc2cc(CN(Cc3nnnn3Cc3ccco3)C3CCCCC3)c(=O)[nH]c2cc1OC,?,8.3µM*,-12%,/,-22,-7%
O=C(O)CCC(=O)Nc1ccccc1C(=O)NC1CCCCC1,0%,7%,7%,6%,12,14%
Cc1ccccc1NC(=O)c1c(NC(=O)c2ccco2)sc2c1CCC(C(C)(C)C)C2 (stereo not drawn),12%[46.1 µM],/,-14%[46.1 µM],/,-7,/
CC1=CC[C@@H](COc2ccccc2)O[C@@]2(C1)C(=O)Nc1cccc(Br)c12,4%[14.2 µM],/,?,/,/,/
COc1ccccc1[C@@]1(C)ON(c2ccccc2C(F)(F)F)C1=O,/,1.5µM*,/,1µM*,-4,3.2µM*
CCN(CC(=O)NCc1ccc(F)cc1)C(=O)CN1CCN(c2cc(Cl)ccc2C)CC1,-23%[46.1 µM],?,-1%,?,38,6.3µM*
CCOc1ccccc1NC(=O)CSc1ccc2nc(-c3ccccc3)cn2n1,/,/,-14%[46.1 µM],/,5,/
COc1ccc(C2=C3CCC[C@]4(C)CCO[C@]34C=CC2=O)cc1,/,/,/,/,-11,/
S=C(Nc1ccccc1)N1CCOCCOCCN(C(=S)Nc2ccccc2)CCOCCOCC1,5.6µM*,?,17%,?,20,-4%
O=C(Nc1cccc(C(=O)NC2CCCCC2)c1)c1ccccc1,?,13%,?,18%,-13,-29%
COc1ccc(Cn2nnnc2C(CC(C)C)N2CCN(c3ccccc3)CC2)cc1 (stereo not drawn),-53%,7.4µM*,?,12%,-12,-22%
SMILES,MARV entry inh,Pf growth 48h,Lassa entry inh,Pf growth 96h,HCMV inh,HCV inh
COC(=O)C1=C(C)N(Cc2ccccc2)C(=NCc2ccc(OC)cc2)N[C@H]1c1cccc(F)c1,/,?,/,?,?,-27%
CCCn1cc(S(=O)(=O)c2ccc(OC)cc2)c(=O)c2cc(F)c(N3CCCCCC3)cc21,/,/,?,/,-16,/
Cc1nc(SCC(=O)NC(C)(C#N)C2CC2)c2c(-c3cccs3)csc2n1 (stereo not drawn),?,-16%,?,?,-29,10µM*
O=C(Nc1cccc(S(=O)(=O)NCc2ccco2)c1)c1cccc(Cl)c1,/,/,/,/,-39,?
CCCCOc1ccc(C(=O)N(Cc2nc(-c3ccc(Cl)cc3)no2)C(C)C)cc1,4%[46.1 µM],/,?,/,2,/
O=C1c2ccccc2-c2nnc(-c3ccccc3)cc21,?,2.6µM*,?,?,12,19%
Cc1ccc(C)c(OCc2cc(C(=O)NC3CCN(Cc4ccccc4)CC3)no2)c1,/,?,/,?,-85*,6.3µM*
COc1cccc(/C=N\n2c(C)nnc2C)c1OC,?,-4%,-2%,-10%,-7,11%
COc1ccc(C2=Nc3ccccc3N(C(=O)c3cc(Cl)cc(Cl)c3)C2C(=O)NCc2ccccc2)cc1 (stereo not drawn),/,/,/,/,18,/
C[n+]1cc2c3c(ccc2c2ccc4cc5c(cc4c21)OCO5)OCO3,0.89µM*,66%,/,104%,-98*,/
CN(C)c1ccc(/C=C2\N=C(c3ccc(Cl)c([N+](=O)[O-])c3)NC2=O)cc1,-31%[46.1 µM],38%,?,27%,-11,3%
CC1CCC2(CC1)NC(=O)N(CC(=O)NCc1ccc3c(c1)OCO3)C2=O (stereo not drawn),/,10%,/,0%,?,13%
CC1Cc2ccccc2N1C(=O)c1cc2sccc2n1Cc1ccc(F)cc1 (stereo not drawn),-28%,12µM*,-4%,?,-33,-26%
Cc1nonc1OC(C)CNc1ccc([N+](=O)[O-])cc1 (stereo not drawn),?,3.7µM*,-1%,24%,-11,-28%
CC1CCN(C(=O)c2cc(Cl)ccc2NC(=O)c2ccco2)CC1,-9%[46.1 µM],6%,/,2.3µM*,-60*,-13%
O=C(Cn1ncc2c1-c1ccccc1OC2)N1CCN(c2ccccc2F)CC1,3%[46.1 µM],/,/,/,-10,/
CNC(=O)/C(C#N)=C/c1c(N(Cc2ccccc2)Cc2ccccc2)nc2c(C)cccn2c1=O,?,13µM*,?,2.9µM*,-27,13µM*
